# High-throughput results from PubChem.
# Sfp PPTase inh = inhibitors of Bacillus subtilis Sfp phosphopantetheinyl transferase; Q9F4F7; Biochemical Sfp PPTase activity, qHTS; Potency, µM, for the others: largest response in the series, negative = inhibition, most hits filed as inhibitors; 310,000 tested, 3.5% active; AID 1490;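 further: the enzyme is Sfp with the accession as filed and its product quenches rhodamine fluorescence; 0% = enzyme reaction without inhibitor and -100% = no enzyme wells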
#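 Fluorescence-quenching assay: 15 nM Sfp-PPTase preincubated 15 min at room temperature with compound, then 5 uM rhodamine-CoA and 12.5 uM BHQ-2-labelled YbbR peptide added. Fluorescence (ex 525/em 598 nm) read at start and after 30 min; difference gives rate.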
# BAZ2B block = inhibitors of human BAZ2B bromodomain; Q9UIF8; AlphaScreen BAZ2B-H3K14Ac peptide displacement; Potency, µM (doses to about 114 µM), without a hit: at the top dose activity change, negative = inhibition, most hits filed as inhibitors; 360,000 tested, 4.4% active; AID 504333; further: on the % scale 0 is the no-effect control and ±100 the full control effect; nearly all actives have a fitted effect of over 60% in size
#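 AlphaScreen displacement: compounds (up to 110uM) incubated 30 min at room temperature with a preformed 50 nM BAZ2B/50 nM biotinylated H3K14Ac peptide complex in PBS pH 7.4 with Tween-20. Donor and acceptor beads at 10 ug/mL final added, 20 min light-protected before reading.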
# HP1b binding inh = blocks HP1-beta chromodomain binding to methylated histone tails; P83916; AlphaScreen HP1-beta / biotin-H3K9me3 peptide binding; Potency, µM (doses to about 114 µM), for inactives: at the top dose activity change, negative = inhibition, hits mostly inhibitors; 390,000 tested, 0.56% active; further: nearly all actives have a fitted effect of over 70% in size
#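 Compound inhibition of the preformed complex between 50 nM HP1-beta and 50 nM biotinylated H3K9me3 peptide was read by AlphaScreen. Buffer was PBS pH 7.4 with 0.01% Tween-20. Incubations ran 30 min at room temperature, with 10 ug/mL donor/acceptor beads.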
# L3MBTL1 inh = L3MBTL1 (human) inhibition; Q9Y468; AlphaScreen L3MBTL1–H3K9me1 peptide binding; Potency, µM (top dose mostly 57.1 µM), inactives show at the highest dose activity, negative = inhibition, most hits filed as inhibitors; 230,000 tested, 0.66% active; further: on the % scale 0 is the no-effect control and ±100 the full control effect; nearly all actives have a fitted effect of over 60% in size
#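 Read-out is AlphaScreen signal from streptavidin donor and nickel chelate acceptor beads (10 ug/mL final each) bridging L3MBTL1 (50 nM) and biotinylated K9-monomethylated H3(1-15) peptide (75 nM), after 30 min compound exposure at room temperature.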
# G9a inh = G9a (human) methyltransferase inhibition. G9a H3K9 monomethylation, AlphaScreen, 2 h. Potency, µM (series often up to 102 µM), for inactives: at the top dose activity, negative = inhibition, hits mostly inhibitors. Q96KQ7. AID 504332. 350,000 tested, 8.8% active; further: on the % scale 0 is the no-effect control and ±100 the full control effect; nearly all actives have a fitted effect of over 75% in size
#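 Step 1: enzyme (final 20 nM) with compound, 15 min RT. Step 2: substrate peptide 500 nM and SAM 20 uM, 2 h RT. Step 3: anti-H3K9me1 antibody and AlphaScreen beads, 10 min, then plate read.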
# JMJD2A Tudor = inhibitors of human JMJD2A Tudor domain | AlphaScreen JMJD2A-Tudor / H3K4me3 peptide binding | Potency, µM (top dose mostly 114 µM), without a hit: top-dose activity change, negative = inhibition, most hits filed as inhibitors | 390,000 tested, 4.4% active | AID 504339; further: on the % scale 0 is the no-effect control and ±100 the full control effect; nearly all actives have a fitted effect of over 50% in size
# * = called active by the depositor; ? = inconclusive; . = not tested or not shown; [ ] = remark or other dose. Only some compounds are listed: those with a hit (about 12% of all), similar ones and a draw of the others. The call rests on the fitted dose curve; in most records, active means well fitted curve in the direction sought with a large enough effect; inconclusive means small, poorly fitted or top-dose-only effect, or another doubt; inactive means no such curve, though single readings can be large; an effect the other way counts as inactive or inconclusive. Potency means the concentration at half of the fitted maximal effect.
SMILES,Sfp PPTase inh,BAZ2B block,HP1b binding inh,L3MBTL1 inh,G9a inh,JMJD2A Tudor
COC(=O)[C@H](CCSC)NC(=O)c1cc2c(cn1)[nH]c1ccccc12,8.9µM*,-34%,?,.,1.8µM*,?
COC(=O)c1ccc(N2C(=O)CC(SCCN)C2=O)cc1 (centres undefined),8%,-4%,18%,4%,14µM*,?
COc1cc(C(c2c(C)[nH][nH]c2=O)c2c(C)[nH][nH]c2=O)cc([N+](=O)[O-])c1O,-14%,?,?,.,?,45µM*
O=S(=O)(/N=C/c1c(O)ccc2ccccc12)c1cccs1,-26%,9%,.,.,1.4µM*,.
COc1ccccc1/C=C1\SC(=S)N(N2C(=O)CCCC2=O)C1=O,1%,?,?,-9%,20µM*,?
CCn1c(=O)cc(OCC(=O)NCc2ccco2)c2ccccc21,-1%,?,9%,-15%,?,?
CCOc1ccc2nc(NC(=O)c3cc(=O)c4cc(C)cc(C)c4o3)sc2c1,.,-1%,34%,.,4%[59 µM],-17%
O=C(NNC(=O)c1cccnc1SCc1cccc([N+](=O)[O-])c1)c1ccc(F)cc1,8%,2%,44%,2%,?,-2%
C(=C\c1ccccc1)/CSc1nc2ncccc2[nH]1,11%,-4%,36%,10%,?,-1%
Cc1ccc(Cl)cc1N(C)C(=O)Cn1ncc2c([nH]c3ccccc32)c1=O,8%,-23%,31%,.,3%,-22%
Brc1ccc2[nH]c3c(c2c1)CCC3,9%,50µM*,-22%,-5%,?,?
Cc1ccsc1C(=O)N1CCN(S(=O)(=O)c2cccc(F)c2)CC1,.,7%,-14%,-1%,28µM*,-17%
COc1cc(C(=S)N2CCOCC2)ccc1OS(=O)(=O)c1ccccc1[N+](=O)[O-],-20%,-6%,?,0%,13µM*,?
c1coc(-c2nnc3sc(C4CCCCC4)nn23)c1,35µM*,-5%,-28%,42%,?,?
COc1ccc(N2CCN(c3nc(Nc4ccc(C)c(F)c4)nc(N4CCCC4)n3)CC2)cc1,19%,7.9µM*,?,-10%,7.1µM*,?
CN(C)CCC[C@@]1(c2ccc(F)cc2)OCc2cc(C#N)ccc21,13%,.,?,.,17%[59 µM],35µM*
CC(Oc1ccc(F)cc1)C(=O)Nc1cc(S(=O)(=O)N2CCCCC2)ccc1N1CCOCC1 (centres undefined),.,0%,4%,1%,13µM*,-18%
COc1ccc2cc(/C(C)=N/NC(=S)Nc3cc(S(=O)(=O)N4CCOCC4)ccc3N3CCOCC3)ccc2c1,-7%,-5%,.,-7%,-104%[59 µM],.
O=C(/C=C/c1ccc(OC(F)F)cc1)OCC(=O)N1CCc2ccccc21,.,7%,17%,-13%,45µM*,-14%
CCOc1ccc(C(=S)N2CCCC2)cc1OC,14%,-4%,22%,1%,8%[59 µM],-6%
OCCCN=c1cc(-c2ccccc2)oc2ccc(Cl)cc12,5%,-6%,40%,.,?,-11%
Cc1ccc2nc(SCC(=O)N(C)C3CCS(=O)(=O)C3)[nH]c2c1 (centres undefined),.,-3%,30%,3%,-8%[12.7 µM],-5%
Cc1cc(=O)n2cn[nH]c2n1,.,.,18%,.,.,-6%
CCNC(=O)c1ccc2nc(CCc3ccccc3)oc2c1,.,-3%,25%[57 µM],.,-3%[59 µM],-1%
O=C(c1ccccn1)N(Cc1ccco1)C1(C(=O)NC2CCCC2)CCCCC1,8%,8%,41%,.,31%[59 µM],-20%[57.1 µM]
COC(Cn1c(-c2cccc(S(=O)(=O)N(C)C)c2)n[nH]c1=S)OC,-11%,.,0%,1%,10µM*,7.9µM*
